# PubChem BioAssay (EPA / NIEHS)
# Calls of active or inactive are those of the source. How the source made its calls: active means hit-call score of the fitted dose curve at least 0.9, where 1 is the maximum; inactive means score below 0.9.
# Key:
# Conditions in all cases: mRNA level, 48 h; actives raise or lower the signal
# [1] = read-out: CYP2E1 (gene 1571); assay: LTEA_HepaRG_CYP2E1: Life Technologies and Expression Analysis (LTEA) Assay for CYP2E1 using HepaRG (AID 2283485)
# In short: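 Readout is qRT-PCR of CYP2E1 mRNA, normalized to three housekeeping genes and fitted bidirectionally against 0.5% DMSO. HepaRG cells were dosed 48 h at eight concentrations, highest 100 uM with half-log dilutions.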
# [2] = read-out: CYP4A11 (gene 1579); assay: LTEA_HepaRG_CYP4A11: Life Technologies and Expression Analysis (LTEA) Assay for CYP4A11 using HepaRG (AID 2283486)
# In short: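 Readout is CYP4A11 transcript level by qRT-PCR, normalized to three housekeeping genes and fitted bidirectionally against 0.5% DMSO. Human HepaRG cells were treated 48 h, in duplicate, with an 8-point half-log series topping at 100 uM.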
# [3] = read-out: Cytochrome P450 3A4 (Homo sapiens) (UniProt P08684); assay: LTEA_HepaRG_CYP3A4: Life Technologies and Expression Analysis (LTEA) Assay for CYP3A4 using HepaRG (AID 2283487)
# In short: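 CYP3A4 transcript measured by TaqMan qRT-PCR and normalized to three housekeeping genes after 48 h chemical exposure of human HepaRG cells. Top concentration 100 uM, half-log steps, 0.5% DMSO vehicle; gain or loss fitted against DMSO baseline.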
# [4] = read-out: DNA damage-inducible transcript 3 (DDIT3), DDIT3 (gene 1649); assay: LTEA_HepaRG_DDIT3: Life Technologies and Expression Analysis (LTEA) Assay for DNA damage-inducible transcript 3 (DDIT3) using HepaRG (AID 2283488)
# In short: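 Cells are human HepaRG liver cells treated for 48 h with eight half-log concentrations up to 100 uM in 0.5% DMSO. Transcript levels come from qRT-PCR normalized to three housekeeping genes, with activity fitted in both directions relative to vehicle.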
# [5] = read-out: Pro-epidermal growth factor (Homo sapiens) (UniProt P01133); assay: LTEA_HepaRG_EGF: Life Technologies and Expression Analysis (LTEA) Assay for Epidermal growth factor (EGF) using HepaRG (AID 2283489)
# In short: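 EGF transcript measured by Fluidigm TaqMan qRT-PCR with three housekeeping genes for normalization, 48 h after dosing HepaRG cultures in duplicate (top 100 uM, half-log steps, 0.5% DMSO vehicle). Gain or loss relative to DMSO fitted.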
# [6] = read-out: Early growth response protein 1 (EGR1) transcription factor, EGR1 (gene 1958); assay: LTEA_HepaRG_EGR1: Life Technologies and Expression Analysis (LTEA) Assay for Early growth response protein 1 (EGR1) transcription factor using HepaRG (AID 2283490)
# In short: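 EGR1 transcript levels quantified by qRT-PCR (Fluidigm arrays) against three housekeeping genes after 48 h chemical exposure of HepaRG cells. Eight-point half-log series topping at 100 uM, 0.5% DMSO vehicle, analyzed for gain or loss.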
# [7] = read-out: Ezrin (EZR), EZR (gene 7430); assay: LTEA_HepaRG_EZR: Life Technologies and Expression Analysis (LTEA) Assay for Ezrin (EZR) using HepaRG (AID 2283491)
# In short: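 HepaRG, 48 h chemical exposure, 8-pt half-log series from 100 uM, 0.5% DMSO vehicle, duplicates. Read-out: EZR mRNA by TaqMan qRT-PCR (Fluidigm array), housekeeping-normalized; bidirectional curve fit vs DMSO baseline.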
# [8] = read-out: Cytochrome P450 3A7 (Homo sapiens) (UniProt P24462); assay: LTEA_HepaRG_CYP3A7: Life Technologies and Expression Analysis (LTEA) Assay for CYP3A7 using HepaRG (AID 2283492)
# In short: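 CYP3A7 transcript measured by qRT-PCR (ACTB, GAPDH, POLR2A normalization) after 48 h chemical exposure of HepaRG cells in duplicate. Eight half-log concentrations, maximum 100 uM, 0.5% DMSO vehicle; bidirectional curve fitting against DMSO baseline.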
# [9] = read-out: CYP3A5 (gene 1577); assay: LTEA_HepaRG_CYP3A5: Life Technologies and Expression Analysis (LTEA) Assay for CYP3A5 using HepaRG (AID 2283493)
# In short: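 Human HepaRG hepatic cells receive 48 h chemical treatment at eight concentrations (half-log steps from 100 uM) in 0.5% DMSO. Expression of CYP3A5 is quantified by Fluidigm qRT-PCR and normalized to three reference genes.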
# [10] = read-out: Fatty Acid-Binding Protein 1 (FABP1), FABP1 (gene 2168); assay: LTEA_HepaRG_FABP1: Life Technologies and Expression Analysis (LTEA) Assay for Fatty Acid-Binding Protein 1 (FABP1) using HepaRG (AID 2283494)
# In short: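 FABP1 expression by TaqMan qRT-PCR, normalised to three housekeeping genes, in HepaRG cells after 48 h chemical treatment. Eight-point half-log series topping at 100 uM in 0.5% DMSO, duplicates; gain or loss fitted relative to vehicle.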
# [11] = read-out: Cytochrome P450 4A22 (Homo sapiens) (UniProt Q5TCH4); assay: LTEA_HepaRG_CYP4A22: Life Technologies and Expression Analysis (LTEA) Assay for Cytochrome P450 4A22 (CYP4A22) using HepaRG (AID 2283495)
# In short: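 Gene expression measured by qRT-PCR against three housekeeping genes (ACTB, GAPDH, POLR2A), with gain or loss fitted relative to 0.5% DMSO vehicle. HepaRG cultures received 48 h chemical treatment, top concentration 100 uM, half-log steps, duplicate wells.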
# [12] = read-out: Cytochrome P450 7A1 (Homo sapiens) (UniProt P22680); assay: LTEA_HepaRG_CYP7A1: Life Technologies and Expression Analysis (LTEA) Assay for Cytochrome P450 7A1 (CYP7A1) using HepaRG (AID 2283496)
# In short: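 HepaRG, 48 h exposure, 8-pt half-log series from 100 uM, 0.5% DMSO vehicle, duplicates. Readout: TaqMan qRT-PCR mRNA vs three housekeeping genes; bidirectional curve fit against DMSO baseline.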
# [13] = read-out: Glutathione S-Transferase (GSTA2), GSTA2 (gene 2939); assay: LTEA_HepaRG_GSTA2: Life Technologies and Expression Analysis (LTEA) Assay for Glutathione S-Transferase (GSTA2) using HepaRG (AID 2283497)
# In short: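 GSTA2 transcript levels came from Fluidigm TaqMan qRT-PCR normalized to three housekeeping genes, fitted in both directions against DMSO. HepaRG cultures received chemicals for 48 h in serum-free induction medium (0.5% DMSO), 8 half-log concentrations up to 100 uM, duplicate.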
# [14] = read-out: Glutamate-cysteine ligase catalytic (GCLC), GCLC (gene 2729); assay: LTEA_HepaRG_GCLC: Life Technologies and Expression Analysis (LTEA) Assay for Glutamate-cysteine ligase catalytic (GCLC) using HepaRG (AID 2283498)
# In short: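 Expression by TaqMan qRT-PCR, normalized to three housekeeping genes (ACTB, GAPDH, POLR2A), with up- or down-regulation fitted against DMSO. HepaRG cells dosed in duplicate for 48 h with 8 half-log concentrations up to 100 uM, vehicle 0.5% DMSO.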
# [15] = read-out: growth arrest and DNA damage 45 (GADD45G), GADD45G (gene 10912); assay: LTEA_HepaRG_GADD45G: Life Technologies and Expression Analysis (LTEA) Assay for growth arrest and DNA damage 45 (GADD45G) using HepaRG (AID 2283499)
# In short: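 GADD45G transcript level by qRT-PCR (housekeeping-normalized: ACTB, GAPDH, POLR2A) after 48 h chemical treatment of a single HepaRG lot in serum-free induction medium; eight-point half-log series up to 100 uM in 0.5% DMSO, duplicates, up- or down-regulation scored.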
# [16] = read-out: Glutamate-cysteine ligase regulatory (GCLM), GCLM (gene 2730); assay: LTEA_HepaRG_GCLM: Life Technologies and Expression Analysis (LTEA) Assay for Glutamate-cysteine ligase regulatory (GCLM) using HepaRG (AID 2283500)
# In short: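 Endpoint is GCLM transcript level by qRT-PCR, normalized to three housekeeping genes, after 48 h chemical exposure of human HepaRG cells (0.5% DMSO vehicle, top 100 uM, half-log dilutions). Fitting was bidirectional relative to DMSO.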
# [17] = read-out: Glutathione S-transferase M3 (GSTM3), GSTM3 (gene 2947); assay: LTEA_HepaRG_GSTM3: Life Technologies and Expression Analysis (LTEA) Assay for Glutathione S-transferase M3 (GSTM3) using HepaRG (AID 2283501)
# In short: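 GSTM3 transcript levels came from Fluidigm TaqMan qRT-PCR normalized to three housekeeping genes, fitted in both directions against DMSO. HepaRG cultures received chemicals for 48 h in serum-free induction medium (0.5% DMSO), 8 half-log concentrations up to 100 uM, duplicate.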
# [18] = read-out: Heat shock 70 kDa protein 1 (HSPA1A), gene 3303; assay: LTEA_HepaRG_HSPA1A: Life Technologies and Expression Analysis (LTEA) Assay for Heat shock 70 kDa protein 1 (HSPA1A) using HepaRG (AID 2283502)
# In short: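 Cells were plated and cultured for 48 h, then switched to serum-free induction medium. Chemicals were added at eight half-log concentrations up to 100 uM for 48 h. RNA was then isolated and HSPA1A measured by qRT-PCR with bidirectional curve fitting against DMSO.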
# [19] = read-out: Hypoxia-inducible factor 1-alpha (Homo sapiens) (UniProt Q16665); assay: LTEA_HepaRG_HIF1A: Life Technologies and Expression Analysis (LTEA) Assay for Hypoxia-inducible factor 1 (HIF1A) Trancription factor using HepaRG (AID 2283503)
# In short: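 HIF1A transcript level read by qRT-PCR (ACTB, GAPDH, POLR2A normalization) after 48 h chemical exposure of HepaRG cultures. Eight half-log concentrations, top 100 uM, 0.5% DMSO vehicle, duplicates; bidirectional curve fit against DMSO baseline.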
# [20] = read-out: 3-Hydroxy-3-Methylglutaryl-CoA Synthase 2 (HMGCS2), HMGCS2 (gene 3158); assay: LTEA_HepaRG_HMGCS2: Life Technologies and Expression Analysis (LTEA) Assay for 3-Hydroxy-3-Methylglutaryl-CoA Synthase 2 (HMGCS2) using HepaRG (AID 2283504)
# In short: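 Readout is HMGCS2 transcript by qRT-PCR, housekeeping-normalised (ACTB/GAPDH/POLR2A) and fitted bidirectionally against 0.5% DMSO. Differentiated HepaRG cells received chemicals 48 h, duplicate wells, eight half-log concentrations topping at 100 uM.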
# Cytochrome P450 3A4 (Homo sapiens), sequence (P08684 whole entry, looked up): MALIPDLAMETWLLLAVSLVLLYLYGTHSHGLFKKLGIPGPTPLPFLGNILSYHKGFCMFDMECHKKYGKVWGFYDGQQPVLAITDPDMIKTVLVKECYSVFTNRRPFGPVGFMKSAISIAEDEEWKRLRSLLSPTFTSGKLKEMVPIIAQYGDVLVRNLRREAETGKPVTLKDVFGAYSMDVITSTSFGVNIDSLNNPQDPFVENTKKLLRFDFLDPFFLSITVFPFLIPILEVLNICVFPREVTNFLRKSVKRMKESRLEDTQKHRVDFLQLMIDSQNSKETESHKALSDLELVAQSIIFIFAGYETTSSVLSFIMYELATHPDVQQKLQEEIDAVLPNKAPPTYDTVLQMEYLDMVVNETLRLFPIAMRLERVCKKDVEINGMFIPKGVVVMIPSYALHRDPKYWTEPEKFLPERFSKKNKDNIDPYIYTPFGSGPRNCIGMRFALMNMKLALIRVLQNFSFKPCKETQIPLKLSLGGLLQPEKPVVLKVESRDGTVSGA
# Cytochrome P450 3A7 (Homo sapiens), sequence (P24462 whole entry, looked up): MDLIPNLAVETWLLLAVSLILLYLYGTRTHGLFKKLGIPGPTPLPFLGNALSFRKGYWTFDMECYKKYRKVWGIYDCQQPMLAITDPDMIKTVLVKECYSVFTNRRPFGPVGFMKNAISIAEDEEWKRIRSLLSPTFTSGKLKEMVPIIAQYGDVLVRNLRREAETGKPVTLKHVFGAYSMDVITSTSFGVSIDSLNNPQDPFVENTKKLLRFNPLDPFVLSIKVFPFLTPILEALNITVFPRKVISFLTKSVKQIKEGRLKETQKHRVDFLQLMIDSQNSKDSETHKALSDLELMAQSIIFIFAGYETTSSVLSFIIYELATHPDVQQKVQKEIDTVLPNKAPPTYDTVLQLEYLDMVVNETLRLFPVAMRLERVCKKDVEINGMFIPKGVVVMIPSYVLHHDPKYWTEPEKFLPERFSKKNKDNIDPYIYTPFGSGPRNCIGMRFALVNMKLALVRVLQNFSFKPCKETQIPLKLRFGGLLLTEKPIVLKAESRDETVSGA
# Hypoxia-inducible factor 1-alpha (Homo sapiens), sequence (Q16665 whole entry, looked up): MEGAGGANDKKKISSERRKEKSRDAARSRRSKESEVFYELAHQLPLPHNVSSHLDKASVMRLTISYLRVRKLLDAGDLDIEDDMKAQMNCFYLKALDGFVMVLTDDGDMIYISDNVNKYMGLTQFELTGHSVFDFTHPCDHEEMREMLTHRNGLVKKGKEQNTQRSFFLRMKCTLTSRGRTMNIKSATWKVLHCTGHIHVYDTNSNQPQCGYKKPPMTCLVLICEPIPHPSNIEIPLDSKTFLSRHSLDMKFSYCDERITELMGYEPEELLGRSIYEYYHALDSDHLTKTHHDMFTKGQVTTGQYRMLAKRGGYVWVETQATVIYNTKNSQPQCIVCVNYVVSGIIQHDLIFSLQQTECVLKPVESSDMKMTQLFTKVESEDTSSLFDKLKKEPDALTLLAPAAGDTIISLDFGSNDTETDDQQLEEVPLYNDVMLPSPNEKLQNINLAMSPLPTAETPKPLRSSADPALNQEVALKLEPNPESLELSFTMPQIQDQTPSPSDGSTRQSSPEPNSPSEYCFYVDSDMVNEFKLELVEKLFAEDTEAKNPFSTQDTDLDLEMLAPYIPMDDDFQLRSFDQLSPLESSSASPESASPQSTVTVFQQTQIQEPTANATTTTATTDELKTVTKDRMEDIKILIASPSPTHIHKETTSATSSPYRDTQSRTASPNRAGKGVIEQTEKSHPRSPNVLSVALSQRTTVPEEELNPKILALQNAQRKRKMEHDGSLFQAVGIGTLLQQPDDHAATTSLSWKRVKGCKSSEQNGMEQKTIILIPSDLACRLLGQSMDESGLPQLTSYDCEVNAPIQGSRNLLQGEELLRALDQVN
smiles,measurement,setting,value
OCCOCCOCCO,outcome,[1],inactive
same,outcome,[2],inactive
same,outcome,[3],inactive
same,outcome,[4],inactive
same,outcome,[5],inactive
same,outcome,[6],inactive
same,outcome,[7],inactive
same,outcome,[8],inactive
same,outcome,[9],inactive
same,outcome,[10],inactive
same,outcome,[11],inactive
same,outcome,[12],inactive
same,outcome,[13],inactive
same,outcome,[14],inactive
same,outcome,[15],inactive
same,outcome,[16],inactive
same,outcome,[17],inactive
same,outcome,[18],inactive
same,outcome,[19],inactive
same,outcome,[20],inactive
CCCCC(CC)C(=O)OCCOCCOCCOC(=O)C(CC)CCCC (stereo unspecified),outcome,[1],inactive
same,AC50,[2],50 µM (active)
same,outcome,[3],inactive
same,outcome,[4],inactive
same,outcome,[5],inactive
same,outcome,[6],inactive
same,outcome,[7],inactive
same,outcome,[8],inactive
same,outcome,[9],inactive
same,outcome,[10],inactive
same,outcome,[11],inactive
same,outcome,[12],inactive
same,outcome,[13],inactive
same,outcome,[14],inactive
same,outcome,[15],inactive
same,outcome,[16],inactive
same,outcome,[17],inactive
same,outcome,[18],inactive
same,outcome,[19],inactive
same,outcome,[20],inactive
CCCCOC(=O)c1ccccc1,outcome,[1],inactive
same,outcome,[2],inactive
same,outcome,[3],inactive
same,outcome,[4],inactive
same,outcome,[5],inactive
same,outcome,[6],inactive
same,outcome,[7],inactive
same,outcome,[8],inactive
same,outcome,[9],inactive
same,AC50,[10],12.1 µM (active)
same,outcome,[11],inactive
same,outcome,[12],inactive
same,outcome,[13],inactive
same,outcome,[14],inactive
same,outcome,[15],inactive
same,outcome,[16],inactive
same,outcome,[18],inactive
same,outcome,[19],inactive
same,outcome,[20],inactive
CCCCCCCCCCCCCCCCOS(=O)(=O)O,AC50,[1],38.5 µM (active)
same,outcome,[2],inactive
same,outcome,[3],inactive
same,outcome,[4],inactive
same,outcome,[5],inactive
same,outcome,[6],inactive
same,outcome,[7],inactive
same,outcome,[8],inactive
same,outcome,[9],inactive
same,outcome,[10],inactive
same,outcome,[11],inactive
same,AC50,[12],45.2 µM (active)
same,AC50,[13],43.5 µM (active)
same,outcome,[14],inactive
same,outcome,[15],inactive
same,outcome,[17],inactive
same,outcome,[18],inactive
same,outcome,[19],inactive
same,outcome,[20],inactive
CCCCCCCCN(C)C,outcome,[1],inactive
same,outcome,[2],inactive
same,outcome,[3],inactive
same,outcome,[4],inactive
same,outcome,[5],inactive
same,outcome,[6],inactive
same,outcome,[7],inactive
same,outcome,[8],inactive
same,outcome,[9],inactive
same,outcome,[10],inactive
same,outcome,[11],inactive
same,outcome,[12],inactive
same,outcome,[13],inactive
same,outcome,[14],inactive
same,outcome,[15],inactive
same,outcome,[16],inactive
same,outcome,[18],inactive
same,outcome,[19],inactive
same,outcome,[20],inactive
CCCOc1ccc(S(=O)(=O)N2CCN(CC)CC2)cc1-c1nc2c(CC)n(Cc3ccccn3)nc2c(=O)[nH]1,AC50,[1],4.54 µM (active)
same,AC50,[2],30.9 µM (active)
same,AC50,[3],2.11 µM (active)
same,AC50,[4],69.6 µM (active)
same,outcome,[5],inactive
same,outcome,[6],inactive
same,outcome,[7],inactive
same,AC50,[8],1.22 µM (active)
same,outcome,[9],inactive
same,AC50,[10],12.1 µM (active)
same,AC50,[11],9.92 µM (active)
same,AC50,[12],4.07 µM (active)
same,outcome,[13],inactive
same,outcome,[14],inactive
same,AC50,[15],77.9 µM (active)
same,outcome,[16],inactive
same,AC50,[18],25.3 µM (active)
same,outcome,[19],inactive
same,outcome,[20],inactive
